Test results taken from PubChem BioAssay.
Active and inactive are the calls of the source. The rule behind the calls is not given here.

molecular target: Lethal factor (Bacillus anthracis) (UniProt P15917); experiment: Bacillus anthracis lethal factor inhibition, microsphere flow cytometry protease assay, validation at 10 µM (AID 588461); conditions: multiplex microsphere protease cleavage assay, stronger effect = higher value

SMILES | inhibition
O=C(CC1(O)C(=O)Nc2ccccc21)c1ccccc1O (stereo not drawn) | -1.4% (inactive)
COc1ccc2c(c1)c(=O)oc1cc3occ(C(C)(C)C)c3cc12 | 6.9% (inactive)
COc1ccccc1/C=C/C(=O)OCCN1CCOCC1 | -6.7% (inactive)
O=C(O)CC(O)C(=O)O (stereo not drawn) | 3.8% (inactive)
Cc1ccc(C2CC(c3cccs3)=NN2C(=O)c2ccco2)o1 (stereo not drawn) | 1.3% (inactive)
CC(CCCC(C)(C)O)NC(=O)c1ccc(OC2CCN(C(=O)C3CC3)CC2)cc1 (stereo not drawn) | 1% (inactive)
CC1Cc2ccccc2N1NC(=O)c1ccc(Cl)c(S(N)(=O)=O)c1 (stereo not drawn) | -0.2% (inactive)
Cc1ccc2c(c1)c(C)cc(=O)n2CCC(=O)O | 1.1% (inactive)
CC(C)CC(=O)N(Cc1ccc(F)cc1)C1CCS(=O)(=O)C1 (stereo not drawn) | -4% (inactive)
COc1cccc2c(O)cc(=O)n(C)c12 | -8.1% (inactive)
CC(=O)c1cc2c(cc1NC(=O)c1ccco1)OCCO2 | -1.9% (inactive)
Cc1coc2c1c(C)cc1oc(=O)c(Cc3ccccc3)c(C)c12 | -4.3% (inactive)
O=C(NNC(=O)c1cccs1)c1ccco1 | 0.2% (inactive)
COc1ccc(N2C(=O)C3C(C2=O)C(C(=O)c2ccccc2)N2CCCC32)cc1 (stereo not drawn) | -3.5% (inactive)
COc1cc2cc(C)nc(Cc3cccc4ccccc34)c2cc1OC | 3.2% (inactive)
CCCc1cc(=O)[nH]c(=S)[nH]1 | 1.8% (inactive)
CCN(CCCc1ccccc1)CCCc1ccccc1 | -2.4% (inactive)
COc1cc(/C=C/C(=O)O)cc(S(=O)(=O)NCCCO)c1OC | 2.3% (inactive)
